# Compound activity from PubChem BioAssay.
# Most compounds without a hit are left out; they make up all but 2.4% or so of the library.
# D2 PAM-1: positive allosteric modulators of human D2 dopamine receptor; potentiation, % at 10 µM; HEK293 T-REx D2, calcium flux, EC20 dopamine potentiation; AID 485347; P14416; 340,000 tested, 0.34% active;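 active means potentiation over 3 SD above the plate norm, cut at about 30% in these data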; further: 0% is about no effect
#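 Tetracycline-induced Hek293 Trex D2 cells, force-coupled to calcium, loaded with no-wash calcium dye. Compound added with 180 s kinetic read for agonism, then EC20 dopamine and a further 180 s read for potentiation.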
# D2 PAM-2: positive allosteric modulators of human D2 dopamine receptor | potentiation, % (no concentration beside the values) | P14416 | DiscoveRx D2 beta-arrestin cells, luminescence, 90 min; 100% = 57 uM dopamine signal | 360,000 tested, 0.23% active; in the data active means potentiation above about 50%; inconclusive means mostly about 30% to 49%
#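 D2 cells co-treated with compound plus 50 nM dopamine (EC20) for 90 min at 37 deg C to detect potentiation. Beta-arrestin recruitment was read as enzyme-fragment luminescence after 1 h at ambient temperature. Full response was set by 57 uM dopamine.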
# D2 ag-1: activates the human D2 dopamine receptor; P14416; activation, % (test concentration not listed); 360,000 tested, 0.084% active; DiscoveRx PathHunter D2 beta-arrestin, luminescence, 90 min; 100% = 57 uM dopamine signal; AID 624465; in the data active means activation above about 40%; inconclusive means between about 15% and that limit
#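 DiscoveRx PathHunter D2 beta-arrestin cells (2,100/well) attached overnight, then compound-stimulated 90 min at 37 C in HBSS/10 mM HEPES/0.1% Tween-20 buffer; beta-galactosidase complementation read by luminescence after 1 h at ambient temperature. Dopamine 57 uM final (EC100) as control.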
# D2 antagonist: antagonists of human D2 dopamine receptor. P14416. HEK293 TREx D2 cells, calcium flux, dopamine EC80. inhibition, % at 10 µM. AID 485344. 340,000 tested, 2% active; in the data active means inhibition above about 30%; inactive means below that, where a call was filed; further: 0% is about no effect
#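 HEK293 T-REx D2 cells, tet-induced, calcium dye no-wash. Cpd pintool add, 180 s kinetic, then EC80 DA, 180 s kinetic. Ca flux read.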
# D2 ag-2: agonists of human D2 dopamine receptor | HEK293 T-REx D2 cells, calcium flux agonist mode | activation, % at 2 µM | 340,000 tested, 0.53% active | AID 485358;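 active means activation over 3 SD above normal in the single-dose calcium agonist read, cut at about 30% in these data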; further: 0% is about no effect
#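 HEK293 Trex D2 cells, tetracycline-induced, o/n 30 C 5% CO2; no-wash Ca dye, RT 30–90 min; 10-cycle baseline, 23 nl cpd added, kinetic Ca read 180 s; agonist hits = positive Ca response.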
# D3 arrestin ag: confirmation of human D3 dopamine receptor agonists, beta-arrestin | shares compounds with D2 ag-2 | DiscoveRx D3 beta-arrestin cells, luminescence, 90 min | Potency, µM (series often up to 76.9 µM), for the others: at the highest dose activation, most hits filed as activators | 2,300 tested, 4% active;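 further: potency means the concentration at half of the fitted maximal effect; 100% = dopamine control response; nearly all actives have a fitted effect of over 70% in size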
# Target sequence (P35462 whole entry, looked up): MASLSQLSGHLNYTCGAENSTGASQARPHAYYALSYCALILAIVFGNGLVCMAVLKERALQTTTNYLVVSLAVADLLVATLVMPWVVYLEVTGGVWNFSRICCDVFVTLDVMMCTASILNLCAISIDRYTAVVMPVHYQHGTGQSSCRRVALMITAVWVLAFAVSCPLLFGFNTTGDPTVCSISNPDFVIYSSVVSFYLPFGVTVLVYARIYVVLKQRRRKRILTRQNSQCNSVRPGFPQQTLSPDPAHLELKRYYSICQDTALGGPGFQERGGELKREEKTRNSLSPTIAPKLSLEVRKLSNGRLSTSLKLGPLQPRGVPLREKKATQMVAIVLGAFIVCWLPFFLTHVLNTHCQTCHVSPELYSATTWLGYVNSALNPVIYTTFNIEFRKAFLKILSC
# D2 ag-3: counter-screen for D3 agonists: human D2 dopamine receptor agonism. Potency, µM (doses to about 76.9 µM), without a hit: top-dose activation, hits mostly activators. shares compounds with D2 ag-2. DiscoveRx PathHunter D2 beta-arrestin, luminescence, 90 min; response scale: percent relative to full dopamine signal. 2,300 tested, 5.9% active; further: potency means the concentration at half of the fitted maximal effect; % of control where 0% means no effect; nearly all actives have a fitted effect of over 70% in size
# An asterisk follows results filed as active; u = inconclusive; x = no result given. Unless noted, the call rests on the fitted dose curve; in most records, active means well fitted activation curve with a large enough effect; inconclusive means small, poorly fitted or top-dose-only effect; inactive means flat fitted curve, though single readings scatter.
SMILES,D2 PAM-1,D2 PAM-2,D2 ag-1,D2 antagonist,D2 ag-2,D3 arrestin ag,D2 ag-3
CCOC(=O)C1=NOC(CNC(=O)c2c(-c3ccccc3Cl)noc2C)C1 (stereo not drawn),3.4,-12.7,-1.3,-8.0,1.0,x,x
COC(CNC(=O)Cn1nc(Cc2ccncc2)c2ccccc2c1=O)OC,2.2,-12.3,1.9,-12.5,-0.1,-0.6%,3.7%
O=C(Nc1ccc(N2CCOCC2)cc1)c1ccc(S(=O)(=O)N2CCCCC2)cc1,-10.2,-14.6,-1.6,3.6,2.5,-1.5%,-1.4%
O=C1C=C(c2cccc(CO)c2)C[C@@H](c2ccc(Cl)cc2)C1,-1.6,-3.4,-0.1,52.1*,0.0,-6.2%,5.0%
OC(COc1c(F)cc(Br)cc1F)CN1CCN(c2ccc(F)cc2)CC1 (stereo not drawn),-30.2,-14.4,1.5,70.9*,59.0*,u,u
CN=c1scc(-c2cccs2)n1/N=C/c1ccc(O)c(O)c1O,-21.9,108.7*,181.8*,89.3*,65.8*,25.1µM*,14.1µM*
C=CCn1c(SC(C)C(=O)c2c(N)n(C)c(=O)n(C)c2=O)nnc1-c1ccoc1C (stereo not drawn),-8.3,6.3,5.2,-6.7,32.4*,-27.0%,4.6%
COc1c(C)cc(C(O)c2ncc(-c3ccccc3F)[nH]2)cc1C (stereo not drawn),x,-2.6,0.8,x,x,x,x
CS(=O)(=O)N(CC(=O)Nc1cccc([N+](=O)[O-])c1)c1ccccc1,1.5,-7.4,-6.3,-25.3,-1.1,x,x
CCS(=O)(=O)N1CC(=O)N(c2ccccc2C)C(C)(C(=O)NC2CCCCC2)C1 (stereo not drawn),-6.7,x,x,x,-0.1,x,x
COC(=O)CCC(C)N1CCC(Oc2ccc(C(=O)N3CCCC3)cc2)CC1 (stereo not drawn),-18.2,-20.1,-4.0,9.0,51.5*,7.5%,5.7%
COc1ccc(CC(=O)Nc2cccc(-c3nnc(-c4ccc(C)cc4)o3)c2)cc1OC,5.5,19.0,u,-18.3,1.0,x,x
O=C(CN1CCN(c2ccccn2)CC1)NCCc1ccccc1,-5.7,-3.6,4.8,-7.4,5.5,x,x
CCN(CC)S(=O)(=O)c1cccc(C(=O)N/N=C2\CC(=O)CC(C)(C)C2)c1,-16.7,4.1,-0.4,-15.6,0.7,-3.2%,1.9%
COc1ccccc1/C=N/NC(=O)c1ccc(NC(=O)c2ccccc2Br)cc1,-19.3,2.0,2.4,-0.2,62.9*,12.4%,0.1%
CCOc1ccc(/C=N/NC(=O)c2nnn(-c3nonc3N)c2-c2cccs2)cc1,5.5,-3.3,3.2,16.5,6.9,1.4%,-5.2%
Fc1ccccc1CN1CCN(c2ncccn2)CC1,-21.0,u,98.1*,84.1*,84.5*,u,7.94µM*
COc1ccccc1Nc1nc(N)nc(CN2CCN(c3ccccc3F)CC2)n1,18.6,-29.1,1.4,-6.8,-1.3,x,x
OCc1cnc(SCc2ccccc2)n1Cc1ccccc1,0.9,-5.9,-0.7,-1.7,-0.3,x,x
O=C(c1cccs1)N1CCN(Cc2cccc([N+](=O)[O-])c2)CC1,-16.4,-7.1,-1.2,38.1*,71.4*,24.0%,u
Cc1n[nH]c(C)c1S(=O)(=O)N1CCC(C(=O)N2CCn3c2nc2ccccc23)CC1,-8.4,-33.6,-7.2,39.3*,47.8*,-28.8%,-12.2%
Cc1cc(NCc2ccc(F)cc2)nc2cc(Cl)ccc12,-11.7,-5.8,12.3,20.2,-0.1,-12.8%,-2.3%
COc1cccc(CN2CCN(Cc3cc4ccccc4[nH]3)CC2CCO)c1 (stereo not drawn),-18.1,-20.1,-0.8,11.8,31.5*,-8.8%,-2.6%
Nc1cc(=O)nc(SCC(=O)N2CCN(c3ccccc3)CC2)n1-c1ccc(F)cc1,-4.8,-5.6,0.3,-19.0,27.8,-20.8%,-1.2%
COc1ccc(NC(=O)C(=O)NCCN2CCN(C(=O)c3ccco3)CC2)cc1,-12.9,20.2,13.8,22.4,39.3*,5.01µM*,22.8%
SMILES,D2 PAM-1,D2 PAM-2,D2 ag-1,D2 antagonist,D2 ag-2,D3 arrestin ag,D2 ag-3
COc1ccc(OC)c(CN2CCN(c3ccccc3OC)CC2)c1,-2.8,-20.1,-2.4,-2.3,-0.2,x,x
N#Cc1ccc(CN(Nc2ccccc2)c2ccccc2)cc1,x,-7.2,8.9,x,x,x,x
O=C(CN1CCN(c2ccccn2)CC1)Nc1ccc(OCc2ccccc2)cc1,9.0,u,41.0*,57.3*,12.5,-4.7%,u
CCOC(=O)/C=C/[C@H]1CC(c2ccccc2)(c2ccccc2)CO1,4.4,2.0,-1.4,-3.2,-0.9,-2.8%,-0.9%
CCCN(CCC)S(=O)(=O)c1ccc(C(=O)OCCN2C(=O)c3cccc4c(N5CCOCC5)ccc(c34)C2=O)cc1,-2.8,-6.2,2.4,10.1,62.0*,-4.1%,-0.4%
COc1ccccc1NC(=O)N1CCN(C)CC1,-11.3,-3.9,0.8,-0.7,1.2,x,x
CCN(CC)CCSc1nnc2c3ccccc3n(Cc3ccccc3)c2n1,-12.9,-26.0,-4.6,60.3*,-0.1,-10.1%,-5.7%
Cc1cccc(NC(=O)c2nc[nH]c2C(=O)N[C@@H](C)c2ccccc2)c1,9.4,-14.9,-2.3,-4.0,-0.4,-3.1%,-4.3%
COc1ccc(C2c3ccc4ccccc4c3Oc3ncn(CCCO)c(=N)c32)cc1OC (stereo not drawn),x,-4.2,-0.7,x,x,2.3%,4.4%
CCOc1ccc(OCCN(C)Cc2ccccc2)cc1,-5.2,-24.4,-0.1,10.0,0.6,x,x
c1ccc(CCN2CN(CCCN3CCOCC3)c3nc4ccccc4n3C2)cc1,-7.5,-4.2,0.3,23.9,55.7*,-0.1%,0.7%
Cc1cccc(NC(=O)c2nc[nH]c2C(=O)N(C)Cc2ccccc2)c1,-20.6,-18.8,-8.5,28.6,-0.6,0.1%,-4.1%
Cc1ccc(NC(=O)C(C)Sc2nc(-c3ccccc3)c(C#N)c(=O)[nH]2)c(C)c1 (stereo not drawn),15.4,x,x,x,-0.1,x,x
Cc1[nH]nc2c1C(c1ccsc1)C1=C(CC(C)(C)CC1=O)N2 (stereo not drawn),-4.3,-14.2,-3.0,10.1,41.7*,-9.9%,-5.6%
CCOC(=O)c1c(Nc2ccc(C)cc2)nnc(-c2ccccc2)c1-c1ccccc1,-14.3,x,x,x,x,x,x
CCOC(=O)C(NC(=O)c1ccccc1Cl)(Nc1ccc(C(F)(F)F)cc1)C(F)(F)F (stereo not drawn),2.9,-5.0,-3.3,-9.4,29.0,-6.8%,-2.4%
CCOc1ccc(NC(=O)CCN2C(=O)CSc3ccccc32)cc1,-11.5,-5.3,3.1,-9.5,1.2,x,x
